Common to all, as to experiment: NCI-60 one-dose screen, 48 h (100 = growth as untreated, 0 = no growth, -100 = all killed)
The subject of assay [1] is NCI-H23 lung. The conditions noted are these: 10 µM unless noted.
In assay [2] the test system is NCI-H226 lung. The following applies: 10 µM unless noted.
The subject of assay [3] is NCI-H322M lung. The following applies: 10 µM unless noted.
Assay [4] deals with NCI-H460 lung. The conditions noted are these: 10 µM unless noted.
Assay [5] has as its system HOP-92 NSCLC. The following applies: 10 µM unless noted.
Assay [6] concerns A549/ATCC NSCLC. The following applies: 10 µM unless noted.
For assay [7], the system named is 786-0 renal. The following applies: 10 µM unless noted.
Assay [8] has as its system COLO 205 colon. The following applies: 10 µM unless noted.
Assay [9] deals with NCI-H522 lung. The following applies: 10 µM.

The text below walks through data of PubChem BioAssay (NCI).

Compounds without any hit were thinned out: in the full panel of roughly 83,000, 20% have a hit.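 Step 1: grow cells in 96-well plates. Step 2: add test compound at a single concentration. Step 3: incubate 48 h. Step 4: record percent growth.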 Active and inactive are the calls of the source. How the source made its calls: active means growth percent below 10; inactive means the rest.

With `CCCCCc1c(C)[nH]c(/C=C2\N=C(c3ccc[nH]3)C=C2Oc2ccc(Cl)cc2)c1C`, the growth in [1] is -46.3% [100 µM] (active); in assay [2], 11.9% [100 µM] (inactive); in assay [3], 20.5% [100 µM] (inactive); in assay [4], 2.82% [100 µM] (active); in assay [5], -10.7% [100 µM] (active); in assay [6] it was -51.5% [100 µM] (active). Besides, the growth was -18.2% [100 µM] (active) in assay [7] and -85.5% [100 µM] (active) in assay [8].
Turning to `OCc1n(Cc2ccc3ccccc3c2)cc[n+]1Cc1ccc2ccccc2c1`, the growth is 67.7% (inactive) in assay [1]; 61.6% (inactive) in assay [2]; 78.9% (inactive) in assay [3]; 53.1% (inactive) in assay [4]; -2.81% (active) in assay [5]; 68.6% (inactive) in [6]. In addition, the figures for the growth in assay [7] and in assay [8] were 80.1% (inactive) and 23.1% (inactive), respectively.
`O=C(NCCNC(=O)Oc1cccc2ccccc12)Oc1cccc2ccccc12`: the growth in assay [1] is 91.2% (inactive); in [2] it was 79% (inactive); in [3] it was 99.1% (inactive); in assay [4] it was 106% (inactive); in assay [5], 79.8% (inactive); in assay [6] it was 93.4% (inactive). The growth was 106% (inactive) in assay [7] and 94.7% (inactive) in [8].
Turning to `CC(=O)N1N=C(c2ccc(Nc3ccnc4cc(Cl)ccc34)cc2)CC1c1ccc(Cl)cc1` (configuration not stated), the growth in assay [1] is 67.8% (inactive); in assay [2], 75.2% (inactive); in assay [3] it was 96.3% (inactive); in assay [4] it was 62.9% (inactive); in [5], 35.4% (inactive); in [9], 24% (inactive). Besides, the growth in assay [7] is 62.5% (inactive); in assay [8], 85.5% (inactive).
